Laboratory results: PubChem BioAssay (NCI)
Compounds without any hit were thinned out: in the full panel of roughly 83,000, 20% have a hit.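 Growth was measured after 48 h exposure to one concentration of compound in 96-well plates. Values under 10 count as active.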 Values without a mark were called inactive. Activity calls are given as the source filed them.

How the values were obtained:
Assay in all cases: NCI-60 one-dose screen, 48 h (100 = growth as untreated, 0 = no growth, -100 = all killed)
Details in all cases: 10 µM unless noted
SK-MEL-2 melanoma = tested on: SK-MEL-2 melanoma
EKVX NSCLC = tested on: EKVX NSCLC
SN12C renal = tested on: SN12C renal
UO-31 renal = tested on: UO-31 renal
TK-10 renal = tested on: TK-10 renal
ACHN renal = tested on: ACHN renal
CAKI-1 renal = tested on: CAKI-1 renal
A498 renal = tested on: A498 renal
CCRF-CEM leukemia = tested on: CCRF-CEM leukemia
MOLT-4 leukemia = tested on: MOLT-4 leukemia

Structure (SMILES)	growth (SK-MEL-2 melanoma)	growth (EKVX NSCLC)	growth (SN12C renal)	growth (UO-31 renal)	growth (TK-10 renal)	growth (ACHN renal)	growth (CAKI-1 renal)	growth (A498 renal)	growth (CCRF-CEM leukemia)	growth (MOLT-4 leukemia)
C=C(OC(C)=O)c1ccccc1	96.9%	111%	96%	101%	100%	115%	100%	95.3%	83.5%	
COc1ccc(-c2csc(NC(=O)Nc3nc(-c4ccc(OC)cc4)cs3)n2)cc1	116%	72.3%	93.6%	75.4%	99.8%	90.1%	81.5%	96.3%	76%	34.8%
CCCC1OC(c2ccco2)OCC1CC (stereo unspecified)	97.7%	96.4%	98.4%	77.6%	97.1%	105%	88.2%	94.6%	93%	89.3%
Cc1ccc2nc(-c3ccc(N=Cc4ccccc4O)cc3)sc2c1	101%	90.3%	90.4%	60%	139%	90.6%	67.7%	64.5%	77.4%	82.3%
O=S(Cc1ccccc1)/C(=C/NC(=S)Nc1cc(Cl)ccc1Cl)c1ccccc1 (stereo unspecified)	101%	99.3%	98.5%	83.9%	107%	99.9%	97.1%	101%	99.6%	
COC(=O)C1(CC(C)=O)NC(=S)NC(=O)C1C#N (stereo unspecified)	119%	96.4%	101%	92.2%	103%	109%	94.6%	147%	101%	108%
O=c1cc(Cl)nc2ccccn12	110%	102%	102%	84%	105%	110%	96.1%	103%	119%	106%
NNC(=O)N/N=C1\C(=O)N(c2nccs2)C(=O)C(=O)C1c1nc2ccccc2s1 (stereo unspecified)	98.4%	84.8%	96%	75.5%	114%	109%	96.7%	98.3%		
CC1(C)CC(=O)C=C(N)C1	98.4%	60.3%	99.3%	85.7%	99.2%	107%	85.1%	85.1%	124%	59.5%
CC1=CC(=Nc2ccc(N(C)C)cc2)C=C(C)C1=O	110%	93%	97.3%	62.3%	133%	77.3%	91.2%	76.8%	76.1%	87.6%
CCC(C)c1c(N)n(S(=O)(=O)c2ccc(C)cc2)oc1=O (stereo unspecified)	107%	121%	106%	89.5%	101%	99.9%	96.5%	113%	112%	109%
Nc1cc2ccccc2c(O)c1O	85.3%	83.4%	-22.3% (active)	55.2%	114%	9.52% (active)	84.5%	97.2%	19.6%	-6.45% (active)
CCCCCCCCCCCCCC/C=C\C(CC(=O)O)C(=O)O (stereo unspecified)	110%	140%	100%	95.9%	111%	110%	129%	95.2%	4.62% (active)	115%
Clc1ccc(C(SCc2ccccc2)SCc2ccccc2)cc1	103%	89.9%	104%	90%	104%	101%	85%	81.3%	83.4%	84.9%
O=C(c1ccccc1O)N1CCCC1	92.9%	97.5%	102%	91.9%	96.5%	94.4%	94.8%	91.9%	100%	98.6%
O=C(O)CC1=CCCCC1	119%	97.5%	104%	89.1%	108%	91.1%	97.7%	74.8%	96.9%	97.5%
N#C/C(=C\NC(=S)N=Nc1c(O)[nH]c2ccccc12)c1nc2ccccc2s1	105%	99.3%	110%	79.2%	140%	89.6%	96.2%	89%	93.4%	99.4%
CC(=O)CSc1ncnc2nc[nH]c12	95%	95.4%	96.9%	88.1%	88.8%	93%	80.9%	66.1%	89.3%	87.4%
N=C(N)c1nn(C2OC(CO)C(O)C2O)c2nc[nH]c(=O)c12 (stereo unspecified)	-23% (active)	-0.273% (active)	6.98% (active)	13.1%	-9.5% (active)	-5.7% (active)	1.5% (active)	15.4%	-0.754% (active)	-11.9% (active)
C=CC(=O)OC1CCC(C(C)(C)CC)CC1 (stereo unspecified)	108%	117%	103%	83.9%	101%	110%	115%	87.2%	106%	107%

Structure (SMILES)	growth (SK-MEL-2 melanoma)	growth (EKVX NSCLC)	growth (SN12C renal)	growth (UO-31 renal)	growth (TK-10 renal)	growth (ACHN renal)	growth (CAKI-1 renal)	growth (A498 renal)	growth (CCRF-CEM leukemia)	growth (MOLT-4 leukemia)
Cc1ccc(O)c(N)c1	112%	136%	107%	87.9%	127%	97%	215%	127%	78.7%	123%
CCOC(=O)/C(O)=C(\C=N\C(=S)Nc1ccc(Cl)c(Cl)c1)C(=O)OCC	116%	82.8%	93.4%	70.9%	117%	96.3%	89.2%	101%	97.7%	76.5%
O=C(Nc1c(Cl)cc(Cl)cc1Cl)ON=C1CCCCC1	107%	105%	98.4%	90.2%	100%	102%	97.2%	105%	102%	109%
Cc1ccc(S(N)(=O)=O)cc1Cl	103%	125%	106%	94.5%	107%	107%	101%	106%	102%	96.6%
O=C(c1ccc(Cl)cc1)N1CCCCC1	102%	98.1%	92.2%	93.3%	91%	101%	97.4%	73.3%	93.3%	98.9%
CSc1cnc2ccccc2n1	86%	103%	94.4%	78.4%	94.1%	107%	97%	105%	113%	107%
CCOC(=O)/C(C)=C\c1ccc(OC)c(OC)c1	112%	102%	104%	95.1%	104%	103%	96.1%	95.7%	88.8%	94.5%
CC1(C)OC2C(CO)OC(n3ccc(=O)[nH]c3=O)C2O1 (stereo unspecified)	96.6%	104%	90.1%	88%	87.2%	104%	101%	75.9%	101%	92.3%
COC(=O)C1=C(C)C(=O)CC1	115%	131%	98.3%	89%	108%	99.7%	116%	109%	99.6%	101%
O=S(=O)(O)c1cccnc1	136%	93.7%	105%	109%	104%	105%	95.2%	101%	-41.7% (active)	79.6%
S=C(NCc1ccccc1)N1CCC(CCCC2CCN(C(=S)NCc3ccccc3)CC2)CC1	114%	83.5%	96.8%	84.4%	108%	93.1%	86.6%	121%	88.8%	88.5%
CC(=O)N(C)N=Nc1ccc(C)cc1	101%	101%	100%	81.6%	92.7%	108%	98.6%	100%	95.6%	112%
CC1(c2ccccc2)CO1 (stereo unspecified)	107%	111%	107%	85.8%	102%	102%	107%	131%	97.7%	99.6%
C=CCNC(=S)N/C=C(/C(=O)c1ccccc1)c1ccccc1	120%	106%	93.6%	95.3%	107%	97.7%	101%	98%	101%	99.2%
CCC(C)C1CCC(O)CC1 (stereo unspecified)	104%	113%	108%	90.7%	103%	105%	96.6%	103%	125%	104%
O=C(NCc1ccccc1)c1cccc([N+](=O)[O-])c1	104%	102%	104%	70.1%	99.6%	102%	102%	82.3%	90.9%	102%
C=CCc1cc(OC)c(OC)c(OC)c1	108%	111%	99.5%	105%	104%	108%	100%	100%	104%	104%
CC(=O)Oc1c(Cl)cccc1-c1ccccc1	98.9%	103%	96.6%	84.8%	107%	108%	98.3%	96.9%	101%	107%
C/C(=N\O)c1ccccn1	94.9%	107%	91.4%	88.1%	95.8%	105%	95.3%	108%	96.5%	116%
O=C(O)Cc1ccccn1	106%	109%	112%	95.1%	105%	105%	93.9%	94.4%	101%	89.3%

Structure (SMILES)	growth (SK-MEL-2 melanoma)	growth (EKVX NSCLC)	growth (SN12C renal)	growth (UO-31 renal)	growth (TK-10 renal)	growth (ACHN renal)	growth (CAKI-1 renal)	growth (A498 renal)	growth (CCRF-CEM leukemia)	growth (MOLT-4 leukemia)
CCCCn1cnc2c(=O)[nH]cnc21	107%	97.9%	105%	94.7%	109%	89.7%	98.4%	108%	96.7%	96.2%
c1ccc(Oc2c3ccccc3nc3ccccc23)cc1	39.9%	62.1%	24.3%	43.8%	57.6%	31.9%	-20.4% (active)	33%	14.2%	14.5%
O=S(Cc1ccccc1)/C(=C/NC(=S)Nc1ccccc1)c1ccccc1 (stereo unspecified)	104%	102%	109%	81.7%	119%	97.2%	94.8%	120%	102%	103%
COc1ccc(Br)c2c1C(=O)CC2	96%	106%	91.8%	85.4%	147%	114%	110%	169%	93.1%	142%
COc1ccc(/C=C\C(=O)/C=C/c2ccc(OC)cc2)cc1	123%	93.2%	90.3%	69.1%	116%	95.5%	87.5%	174%	37.4%	68.2%
Cc1ccc(N2C(=O)c3cccc4c(N)c(S(=O)(=O)O)cc(c34)C2=O)cc1	82.3%	113%	105%	77.3%	124%	102%	108%	136%	100%	115%
CCNC(=O)OCCc1c2ccccc2nc2ccccc12	111%	115%	119%	92.2%	132%	94.1%	121%	111%	73.7%	76.4%
Nc1c(O)c(S(=O)(=O)O)c(O)c2c1C(=O)c1ccccc1C2=O	6.13% (active)	33.8%	28.1%	12.2%	21.7%	4.01% (active)	13.5%	5.41% (active)	28%	5.87% (active)
Oc1cc2ccccc2c(-c2c(O)c(O)cc3ccccc23)c1O	5.57% (active)	35.9%	49.3%	13.7%	19.4%	23.2%	19.1%	59.1%	-12.5% (active)	30.6%
O=C(OCC1CCCO1)c1ccc([N+](=O)[O-])cc1 (stereo unspecified)	103%	106%	95.3%	86.9%	99.4%	104%	106%	82.2%	94.2%	101%
O=C(c1ccccc1)c1ccc(-c2ccc(O)cc2)cc1	59.1%	64.5%	83.2%	45.2%	68.7%	50.4%	103%	65.1%	60.7%	120%
COc1cc(CC#N)c([N+](=O)[O-])cc1OC	109%	111%	104%	96%	101%	109%	102%	107%	103%	94.6%
CCC12OC(COc3ccccc3)CN1CCN2c1ccccc1 (stereo unspecified)	99.4% [100 µM]	95.2% [100 µM]	96.1% [100 µM]	75.2% [100 µM]	146% [100 µM]	97.3% [100 µM]	89% [100 µM]	107% [100 µM]	101% [100 µM]	94.5% [100 µM]
Cc1ccc(C2CCCCC2)cc1Br	99%	98.9%	101%	83.2%	98.7%	101%	90.3%	88.6%	103%	110%
NNc1ncnc2nc[nH]c12	-7.36% (active)	69.7%	74.6%	30.9%	67.1%	41.1%	42.3%	55.1%	37.8%	56.2%
CC(=O)N(C(C)=O)c1ccc(C)cc1	106%	92.6%	96.1%	92.4%	99.1%	112%	92.7%	119%	106%	93.9%
CCCCCC(=O)OCCC1CCCCC1	106%	108%	97.2%	92.2%	99%	107%	103%	79.3%	83.8%	95.7%
COC(=O)c1ccccc1C(=O)c1c(C)cc(C)cc1C	94%	109%	99.9%	92.9%	88.3%	101%	96.4%	88.9%	99.2%	87.9%
CCCCCCCCCCCCCCCCOc1ccccc1NC(=O)CC(C)=O	92.1%	89.7%	63.9%	25.8%	114%	98.6%	92.5%	93.5%	57.1%	84.8%
O=c1nc(Nc2cccc(Cl)c2)oc2cc(Cl)oc(=O)c12	-14.9% (active)	116%	86.1%	47.9%	98.1%	81.3%	79.6%	103%	56.7%	21.5%
